Structures are written as SMILES. The panel holds about 83,000 compounds, 20% with a hit somewhere; the sample as a whole holds those more often.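 Treatment: one concentration, 48 hours, 96-well format. Scoring: percent growth, with anything below 10 considered active.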 Values without a mark were called inactive. Active and inactive are the calls of the source.

Among the data in PubChem BioAssay (NCI) are growth values, retold here.

What all share (assay): NCI-60 one-dose screen, 48 h (100 = growth as untreated, 0 = no growth, -100 = all killed)
The test system of one assay is HCT-15 colon. The note with it: 10 µM.
In a further assay the test system is HT29 colon. The following applies: 10 µM.
For the next assay, the system named is SNB-75 CNS. The note with it: 10 µM.
The subject of the next assay is SNB-19 CNS. The following applies: 10 µM.
In a further assay the test system is PC-3 prostate. The following applies: 10 µM.
Another assay deals with SK-MEL-5 melanoma. The following applies: 10 µM.
A further assay has as its system UACC-62 melanoma. The following applies: 10 µM unless noted.
In a further assay the test system is LOX IMVI melanoma. The following applies: 10 µM.
Another assay relates to SK-MEL-28 melanoma. The note with it: 10 µM.
In a further assay the test system is SK-MEL-2 melanoma. The note with it: 10 µM.
In a further assay the test system is SN12C renal. The following applies: 10 µM.
A further assay has as its system UO-31 renal. The note with it: 10 µM.
The test system of a further assay is TK-10 renal. The note with it: 10 µM unless noted.
A further assay concerns ACHN renal. The note with it: 10 µM.
In a further assay the test system is CAKI-1 renal. The following applies: 10 µM.
A further assay has as its system A498 renal. The following applies: 10 µM.
Another assay deals with CCRF-CEM leukemia. The note with it: 10 µM.
The test system of a further assay is MOLT-4 leukemia. The following applies: 10 µM.
The next assay concerns U251 CNS. The note with it: 10 µM.
The next assay deals with EKVX NSCLC. The following applies: 10 µM.

As for `CC(=O)OCCO`, the growth with HCT-15 colon was 107%; with HT29 colon it was 120%; with SNB-75 CNS, 84.7%; in the assay on SNB-19 CNS it was 110%; with PC-3 prostate, 104%; in the assay on SK-MEL-5 melanoma it was 102%. Besides, the growth is 108% in the assay on UACC-62 melanoma; 107% with LOX IMVI melanoma; 100% with SK-MEL-28 melanoma; 143% in the assay with SK-MEL-2 melanoma; 98.5% in the assay with SN12C renal; 90.3% in the assay on UO-31 renal. Further, the growth in the assay with TK-10 renal was 114%; with ACHN renal it was 105%; in the assay with CAKI-1 renal it was 104%; with A498 renal, 109%; in the assay with CCRF-CEM leukemia it was 111%; in the assay with MOLT-4 leukemia, 102%.

For the molecule `CCCCNC1(C#N)CCN(Cc2ccccc2)CC1`, the growth was 108% in the assay on HCT-15 colon; 106% in the assay with HT29 colon; 84.2% in the assay with SNB-75 CNS; 91.1% in the assay on SNB-19 CNS; 101% in the assay on U251 CNS; 107% in the assay with SK-MEL-5 melanoma. The growth in the assay on UACC-62 melanoma was 95%; in the assay with SK-MEL-28 melanoma, 102%; in the assay with SK-MEL-2 melanoma, 102%; in the assay on EKVX NSCLC, 95.5%; with SN12C renal, 104%; in the assay with UO-31 renal, 81.1%. The growth in the assay with TK-10 renal is 105%; in the assay with ACHN renal, 106%; with CAKI-1 renal it was 76.1%; in the assay with A498 renal, 78.5%; with CCRF-CEM leukemia, 102%; in the assay with MOLT-4 leukemia, 152%.

Take `S=c1sc2ccccc2n1CN1CCCCC1`: the growth in the assay with HCT-15 colon is 102%; in the assay with HT29 colon it was 101%; with SNB-75 CNS, 77.6%; in the assay on SNB-19 CNS it was 104%; in the assay on U251 CNS it was 104%; with SK-MEL-5 melanoma, 104%. Besides, the growth was 104% in the assay on UACC-62 melanoma; 106% in the assay on SK-MEL-28 melanoma; 94% in the assay with SK-MEL-2 melanoma; 104% in the assay on EKVX NSCLC; 109% in the assay on SN12C renal; 77.2% with UO-31 renal. The growth in the assay on TK-10 renal is 93.7%; in the assay on ACHN renal it was 98.7%; in the assay on CAKI-1 renal, 88.2%; with A498 renal, 96.5%; with CCRF-CEM leukemia, 102%; with MOLT-4 leukemia, 112%.

With `COc1ccccc1NC(=O)c1cc2cc(Br)ccc2cc1O`, the growth was 7.97% (active) in the assay with HCT-15 colon; 72.8% with HT29 colon; 12.4% with SNB-75 CNS; 27.3% in the assay on SNB-19 CNS; 8.67% (active) in the assay with U251 CNS; -74.6% (active) with SK-MEL-5 melanoma. Further, the growth in the assay with UACC-62 melanoma is 24.3%; in the assay with LOX IMVI melanoma, 3.26% (active); with SK-MEL-28 melanoma, 34.6%; with SK-MEL-2 melanoma it was -31.5% (active); in the assay with EKVX NSCLC, 22.4%; with SN12C renal it was 9.1% (active). For the same molecule, the growth with UO-31 renal is -3.91% (active); in the assay on TK-10 renal, 39.8%; in the assay on ACHN renal, -6% (active); in the assay with A498 renal, 18.2%; with CCRF-CEM leukemia, -4.98% (active); in the assay with MOLT-4 leukemia it was -0.261% (active).

With `CC1(C(=O)O)NC(C(=O)O)Cc2c1[nH]c1ccccc21` (stereo unspecified), the growth with HCT-15 colon is 110%; with HT29 colon it was 109%; in the assay with SNB-75 CNS it was 88.8%; in the assay on SNB-19 CNS, 108%; in the assay with U251 CNS, 102%; with SK-MEL-5 melanoma, 104%. The growth in the assay with UACC-62 melanoma was 100%; in the assay with LOX IMVI melanoma, 101%; in the assay on SK-MEL-28 melanoma it was 103%; in the assay on SK-MEL-2 melanoma it was 93.7%; in the assay on SN12C renal, 95.8%; with UO-31 renal, 79.5%. For the same molecule, the growth is 108% in the assay on TK-10 renal; 102% with ACHN renal; 96.5% with CAKI-1 renal; 91.8% in the assay on A498 renal; 82.8% in the assay with CCRF-CEM leukemia; 88.8% in the assay on MOLT-4 leukemia.

In the case of `O=C(NCCNC(=O)c1ccc(Cl)cc1Cl)c1ccc(Cl)cc1Cl`, the growth with HCT-15 colon is 106%; in the assay with HT29 colon, 118%; in the assay with SNB-75 CNS, 102%; in the assay with SNB-19 CNS, 110%; in the assay on PC-3 prostate, 84.5%; with SK-MEL-5 melanoma, 98.5%. In addition, the growth is 91.1% in the assay with UACC-62 melanoma; 94.9% in the assay with LOX IMVI melanoma; 104% with SK-MEL-28 melanoma; 87.1% in the assay with SN12C renal; 90.9% with UO-31 renal; 120% in the assay on TK-10 renal. For the same molecule, the growth is 110% in the assay with ACHN renal, 84.4% in the assay on CAKI-1 renal, 104% in the assay on A498 renal and 96.6% with MOLT-4 leukemia.

Regarding `CC(C(=O)O)(C1CCCCC1)C1(O)CCCCC1` (stereo unspecified), the growth was 104% with HCT-15 colon; 101% in the assay with HT29 colon; 85.2% in the assay with SNB-75 CNS; 111% with SNB-19 CNS; 94.9% in the assay with PC-3 prostate; 113% in the assay on UACC-62 melanoma. Besides, the growth is 95.3% with LOX IMVI melanoma; 107% with SK-MEL-28 melanoma; 100% in the assay with SN12C renal; 84.9% in the assay with UO-31 renal; 91.1% with TK-10 renal; 107% in the assay on ACHN renal. Besides, the growth in the assay with CAKI-1 renal was 96.7%; in the assay with MOLT-4 leukemia, 94.3%.

On to `Sc1ccc(Nc2c3ccccc3nc3ccccc23)cc1`, for which the growth is 79.4% with HCT-15 colon; 88.6% in the assay with HT29 colon; 61.9% with SNB-75 CNS; 79.8% in the assay on SNB-19 CNS; 76.5% with PC-3 prostate; 56.6% in the assay on SK-MEL-5 melanoma. For the same molecule, the growth is 63% with UACC-62 melanoma; 88.5% with LOX IMVI melanoma; 101% in the assay on SK-MEL-28 melanoma; 40.7% in the assay with SK-MEL-2 melanoma; 95.6% with SN12C renal; 82.4% in the assay on UO-31 renal. The growth in the assay on TK-10 renal is 104%; in the assay on ACHN renal, 97%; in the assay with CAKI-1 renal it was 92.2%; in the assay with CCRF-CEM leukemia it was 97.1%; in the assay on MOLT-4 leukemia, 94.1%.

On to `COc1cc(/C=C/C(=O)c2ccccc2)cc(OC)c1OC`, for which the growth is 31.4% with HCT-15 colon; 19.1% with HT29 colon; 71.2% in the assay on SNB-75 CNS; 83.8% with SNB-19 CNS; 58% in the assay with PC-3 prostate; 76.1% in the assay with SK-MEL-5 melanoma. Besides, the growth was 54.9% in the assay with UACC-62 melanoma; 2.98% (active) with LOX IMVI melanoma; 82.3% in the assay with SK-MEL-28 melanoma; 53.3% with SN12C renal; 49.7% in the assay with UO-31 renal; 112% in the assay with TK-10 renal. Moreover, the growth is 51.1% in the assay on ACHN renal, -23.3% (active) in the assay on CAKI-1 renal and 28.8% in the assay on MOLT-4 leukemia.

With `COc1ccc(Oc2c(I)cc(CC(NC(C)=O)C(=O)O)cc2I)cc1` (stereo unspecified), the growth is 96.6% in the assay on HCT-15 colon; 85.2% in the assay on HT29 colon; 87.1% in the assay on SNB-75 CNS; 86.5% in the assay with U251 CNS; 69.5% with PC-3 prostate; 60.7% in the assay on SK-MEL-5 melanoma. The growth in the assay with UACC-62 melanoma was 73.5%; with LOX IMVI melanoma it was 70%; in the assay on SK-MEL-28 melanoma, 103%; in the assay on SK-MEL-2 melanoma it was 102%; in the assay with EKVX NSCLC, 67.9%; with SN12C renal, 83.8%. Further, the growth is 71.7% with UO-31 renal; 113% in the assay on TK-10 renal; 97.6% in the assay with ACHN renal; 57.4% in the assay with CAKI-1 renal; 79.7% in the assay on A498 renal; 78.4% in the assay on CCRF-CEM leukemia. For the same molecule, the growth with MOLT-4 leukemia is 60.9%.
